The text below walks through data of paper PMC11062922 (Nature Chemical Biology, 2023).

One assay relates to AAK1. The arrangement: species or system human, MV4-11 + K-562 + COLO205 + SK-N-BE2 + OVCAR-8. The following applies: read-out: apparent Kd; compound concentrations: 100 nM and 1000 nM (sheet 'Samples'), CATDS: 0.158998542924943; n = 1.
A further assay relates to CLK1. More on the design: species or system human, MV4-11 + K-562 + COLO205 + SK-N-BE2 + OVCAR-8. The following applies: read-out: apparent Kd, n = 1.
A further assay relates to CLK4. More on the design: species or system human, MV4-11 + K-562 + COLO205 + SK-N-BE2 + OVCAR-8. To be noted: read-out: apparent Kd, compound concentrations: 100 nM and 1000 nM (sheet 'Samples'), n = 1.
A further assay concerns the target Q6ZSR9 (human, UniProt Q6ZSR9). The arrangement: species or system MV4-11 + K-562 + COLO205 + SK-N-BE2 + OVCAR-8. The following applies: read-out: apparent Kd, compound concentrations: 100 nM and 1000 nM (sheet 'Samples'), n = 1.
The test system of the next assay is ABL1. More on the design: species or system human, MV4-11 + K-562 + COLO205 + SK-N-BE2 + OVCAR-8. The following applies: read-out: apparent Kd, n = 1.
The test system of another assay is ABL2. More on the design: species or system human, MV4-11 + K-562 + COLO205 + SK-N-BE2 + OVCAR-8. The following applies: read-out: apparent Kd, n = 1.
The test system of the next assay is BCR. More on the design: species or system human, MV4-11 + K-562 + COLO205 + SK-N-BE2 + OVCAR-8. To be noted: read-out: apparent Kd, n = 1.
The next assay relates to FYN. The arrangement: species or system human, MV4-11 + K-562 + COLO205 + SK-N-BE2 + OVCAR-8. The following applies: read-out: apparent Kd, n = 1.
The test system of a further assay is GAK. More on the design: species or system human, MV4-11 + K-562 + COLO205 + SK-N-BE2 + OVCAR-8. The following applies: read-out: apparent Kd, n = 1.
Another assay relates to HCK. More on the design: species or system human, MV4-11 + K-562 + COLO205 + SK-N-BE2 + OVCAR-8. To be noted: read-out: apparent Kd, n = 1.
The test system of another assay is LCK. The arrangement: species or system human, MV4-11 + K-562 + COLO205 + SK-N-BE2 + OVCAR-8. The following applies: read-out: apparent Kd, n = 1.
The test system of a further assay is PTK6. More on the design: species or system human, MV4-11 + K-562 + COLO205 + SK-N-BE2 + OVCAR-8. The following applies: read-out: apparent Kd, n = 1.
The subject of another assay is RET. The arrangement: species or system human, MV4-11 + K-562 + COLO205 + SK-N-BE2 + OVCAR-8. To be noted: read-out: apparent Kd, n = 1.
In another assay the test system is RIPK2. The arrangement: species or system human, MV4-11 + K-562 + COLO205 + SK-N-BE2 + OVCAR-8. The following applies: read-out: apparent Kd, n = 1.
Another assay deals with RIPK3. More on the design: species or system human, MV4-11 + K-562 + COLO205 + SK-N-BE2 + OVCAR-8. To be noted: read-out: apparent Kd, n = 1.
In a further assay the test system is TNK1. More on the design: species or system human, MV4-11 + K-562 + COLO205 + SK-N-BE2 + OVCAR-8. The following applies: read-out: apparent Kd, n = 1.
The subject of a further assay is YES1. The arrangement: species or system human, MV4-11 + K-562 + COLO205 + SK-N-BE2 + OVCAR-8. The following applies: read-out: apparent Kd, n = 1.
Another assay deals with CSNK2A1;CSNK2A3. More on the design: species or system human, MV4-11 + K-562 + COLO205 + SK-N-BE2 + OVCAR-8. To be noted: read-out: apparent Kd, n = 1.
Another assay has as its system CSNK2A2. The arrangement: species or system human, MV4-11 + K-562 + COLO205 + SK-N-BE2 + OVCAR-8. The following applies: read-out: apparent Kd, n = 1.
Setting [1] is: compound concentrations:100 nM and 1000 nM (sheet 'Samples').

Molecules are shown by their SMILES. Where two headings read alike, the source gives them in different places.

Chain of Q6ZSR9 (Q6ZSR9 whole entry, looked up): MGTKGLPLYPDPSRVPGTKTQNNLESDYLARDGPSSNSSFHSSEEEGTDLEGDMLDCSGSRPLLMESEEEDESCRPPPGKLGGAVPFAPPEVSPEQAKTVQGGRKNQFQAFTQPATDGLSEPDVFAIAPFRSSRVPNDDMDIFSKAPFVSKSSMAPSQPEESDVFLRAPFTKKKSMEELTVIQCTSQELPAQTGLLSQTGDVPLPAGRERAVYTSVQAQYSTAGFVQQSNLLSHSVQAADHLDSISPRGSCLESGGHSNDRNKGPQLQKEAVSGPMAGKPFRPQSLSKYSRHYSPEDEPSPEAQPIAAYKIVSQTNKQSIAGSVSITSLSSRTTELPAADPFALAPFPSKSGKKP

Take `O=C1N=C(N[C@@H](CO)c2ccccc2)S/C1=C\c1ccc2ncccc2c1` [RO4554340-000]: the potency estimated from few doses in the assay on AAK1 is 1190 nM; in the assay with CLK1 (compound concentrations: 100 nM and 1000 nM (sheet 'Samples'), CATDS: 0.44812709075051699), 156 nM; in the assay with CLK4 (CATDS: 0.232280366030543), 478 nM; with Q6ZSR9 (CATDS: 0.16133585717123999), 1140 nM.
As for `CCN(CC)CCOc1ccc(Nc2ncc3cc(-c4c(Cl)cccc4Cl)c(=O)n(C)c3n2)cc1` [SB-601273], the potency estimated from few doses is 72.7 nM in the assay on ABL1 (setting [1]); 8.98 nM with ABL2 (setting [1]); 5.53 nM in the assay with BCR (setting [1]); 130 nM in the assay with FYN (setting [1]); 55.4 nM in the assay with GAK (setting [1]); 299 nM with HCK (setting [1]). For the same molecule, the potency estimated from few doses is 39 nM in the assay on LCK (setting [1]); 224 nM in the assay on PTK6 (setting [1]); 167 nM in the assay on RET (setting [1]); 19.4 nM with RIPK2 (setting [1]); 765 nM in the assay with RIPK3 (setting [1]); 631 nM in the assay with TNK1 (setting [1]). Also, the potency estimated from few doses in the assay with YES1 (setting [1]) is 80.1 nM.
Consider `O=C1N=C(NCc2cccs2)SC1Cc1ccc2ncccc2c1` (stereo not shown) [RO4629078-000], for which the potency estimated from few doses in the assay with ABL1 (compound concentrations: 100 nM and 1000 nM (sheet 'Samples'), CATDS: 1.03104130889283E-2) is 621 nM; in the assay on ABL2 (compound concentrations: 100 nM and 1000 nM (sheet 'Samples'), CATDS: 1.75956171974825E-2), 217 nM; with BCR (compound concentrations: 100 nM and 1000 nM (sheet 'Samples'), CATDS: 1.49763815406264E-2), 286 nM; in the assay on CLK1 (compound concentrations: 100 nM and 1000 nM (sheet 'Samples'), CATDS: 1.45453045118455E-2) it was 302 nM; in the assay with CLK4 (CATDS: 1.03422471087564E-2) it was 616 nM; with CSNK2A1;CSNK2A3 (compound concentrations: 100 nM and 1000 nM (sheet 'Samples'), CATDS: 1.1621769953454601E-2) it was 472 nM. The potency estimated from few doses with CSNK2A2 (compound concentrations: 100 nM and 1000 nM (sheet 'Samples'), CATDS: 1.0295745768990301E-2) is 623 nM; with FYN (compound concentrations: 100 nM and 1000 nM (sheet 'Samples'), CATDS: 9.7047847946103404E-3), 723 nM; in the assay with GAK (compound concentrations: 100 nM and 1000 nM (sheet 'Samples'), CATDS: 1.7863526328031998E-2), 211 nM; in the assay on HCK (compound concentrations: 100 nM and 1000 nM (sheet 'Samples'), CATDS: 1.13886455432966E-2) it was 493 nM; in the assay on LCK (compound concentrations: 100 nM and 1000 nM (sheet 'Samples'), CATDS: 1.24730570121841E-2) it was 406 nM; in the assay on PTK6 (compound concentrations: 100 nM and 1000 nM (sheet 'Samples'), CATDS: 9.8307432544906398E-3) it was 699 nM. The potency estimated from few doses was 314 nM with Q6ZSR9 (CATDS: 1.4224903483056099E-2); 328 nM in the assay on RET (compound concentrations: 100 nM and 1000 nM (sheet 'Samples'), CATDS: 1.39088138771742E-2); 777 nM with RIPK2 (compound concentrations: 100 nM and 1000 nM (sheet 'Samples'), CATDS: 9.4422951571236906E-3); 158 nM in the assay with TNK1 (compound concentrations: 100 nM and 1000 nM (sheet 'Samples'), CATDS: 2.1497624040677302E-2); 474 nM with YES1 (compound concentrations: 100 nM and 1000 nM (sheet 'Samples'), CATDS: 1.15943383738287E-2).
Take `NS(=O)(=O)CCc1cccc(Nc2nccc(-c3c(-c4cccc(NC(=O)c5c(F)cccc5F)c4)nn4ccccc34)n2)c1` [GSK336735A]: the potency estimated from few doses with ABL2 (compound concentrations: 100 nM and 1000 nM (sheet 'Samples'), CATDS: 7.5550907623065294E-2) is 635 nM; in the assay on FYN (compound concentrations: 100 nM and 1000 nM (sheet 'Samples'), CATDS: 5.89205391615404E-2), 1140 nM; in the assay on HCK (compound concentrations: 100 nM and 1000 nM (sheet 'Samples'), CATDS: 9.1712833747147296E-2), 439 nM; with LCK (compound concentrations: 100 nM and 1000 nM (sheet 'Samples'), CATDS: 8.1556930046594894E-2), 546 nM; with RET (compound concentrations: 100 nM and 1000 nM (sheet 'Samples'), CATDS: 0.15467463345214499), 196 nM; in the assay on RIPK3 (compound concentrations: 100 nM and 1000 nM (sheet 'Samples'), CATDS: 7.11931563666406E-2) it was 719 nM. Moreover, the potency estimated from few doses is 475 nM in the assay with TNK1 (compound concentrations: 100 nM and 1000 nM (sheet 'Samples'), CATDS: 8.7840058842797303E-2); 354 nM in the assay on YES1 (compound concentrations: 100 nM and 1000 nM (sheet 'Samples'), CATDS: 0.104182093569698).
On to `CN(C)Cc1ccc(-c2ccc3c(Nc4ccc(Oc5ccccn5)cc4)ccnc3c2)o1` [GW567148X], for which the potency estimated from few doses is 474 nM in the assay with ABL1 (compound concentrations: 100 nM and 1000 nM (sheet 'Samples'), CATDS: 2.6696820742308999E-2); 716 nM in the assay with ABL2 (compound concentrations: 100 nM and 1000 nM (sheet 'Samples'), CATDS: 2.2474655179730001E-2); 671 nM in the assay with BCR (compound concentrations: 100 nM and 1000 nM (sheet 'Samples'), CATDS: 2.3050499166144999E-2); 1550 nM in the assay on CLK1 (compound concentrations: 100 nM and 1000 nM (sheet 'Samples'), CATDS: 1.75413407111282E-2); 385 nM in the assay with FYN (compound concentrations: 100 nM and 1000 nM (sheet 'Samples'), CATDS: 2.9409133210556101E-2); 622 nM in the assay with GAK (compound concentrations: 100 nM and 1000 nM (sheet 'Samples'), CATDS: 2.37556853543167E-2). Moreover, the potency estimated from few doses with HCK (compound concentrations: 100 nM and 1000 nM (sheet 'Samples'), CATDS: 0.14804740289448201) was 30.7 nM; with LCK (compound concentrations: 100 nM and 1000 nM (sheet 'Samples'), CATDS: 3.1046843535100802E-2) it was 345 nM; with PTK6 (compound concentrations: 100 nM and 1000 nM (sheet 'Samples'), CATDS: 5.2806540733476098E-2), 134 nM; with RIPK2 (compound concentrations: 100 nM and 1000 nM (sheet 'Samples'), CATDS: 9.2431358445575804E-2), 57.7 nM; in the assay with RIPK3 (compound concentrations: 100 nM and 1000 nM (sheet 'Samples'), CATDS: 2.29584105489756E-2), 678 nM; in the assay with TNK1 (compound concentrations: 100 nM and 1000 nM (sheet 'Samples'), CATDS: 3.2421651582332497E-2), 316 nM. Moreover, the potency estimated from few doses in the assay on YES1 (compound concentrations: 100 nM and 1000 nM (sheet 'Samples'), CATDS: 6.4400674253028201E-2) is 97.8 nM.
On to `Nc1nc(N)c2nc(-c3ccccc3)[nH]c2n1` [SKF-12778], for which the potency estimated from few doses in the assay on CLK1 (setting [1]) is 1150 nM; with CSNK2A1;CSNK2A3 (setting [1]) it was 1350 nM; in the assay on CSNK2A2 (setting [1]), 1100 nM; in the assay on PTK6 (setting [1]), 1150 nM; in the assay on YES1 (setting [1]), 1040 nM.
`Cn1cc(-c2ccc3c(c2)CCN3C(=O)Cc2cccc(Cl)c2)c2c(N)ncnc21` [GSK2606590A]: the potency estimated from few doses with ABL1 (compound concentrations: 100 nM and 1000 nM (sheet 'Samples'), CATDS: 0.26932988266552799) is 1720 nM.
